BAZ2B block: blocks human BAZ2B | Q9UIF8 | AlphaScreen BAZ2B-H3K14Ac peptide displacement | Potency, µM (titrated, usually from 114 µM), inactives show at the highest dose activity change, negative = inhibition, usual class: inhibitors | hit rate 4.4% among 360,000 | AID 504333; further: potency means the concentration at half of the fitted maximal effect; on the % scale 0 is the no-effect control and ±100 the full control effect; nearly all actives have a fitted effect of over 60% in size
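AlphaScreen displacement of biotin-H3(5-23)K14Ac peptide (50 nM final) from BAZ2B (50 nM final) in PBS pH 7.4, 0.01% Tween-20; complex preformed 30 min RT, then compounds (top 110 uM) 30 min RT, beads 20 min dark.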
CtBP-E1A blk: blocks the CtBP interaction with E1A | AlphaScreen GST-E1A/His-CtBP binding, 1536-well; active compounds read low | activity change, % (no concentration beside the values) | hit rate 0.49% among 340,000; in the data active means activity change below about -65%; inconclusive means mostly about -30% to -63%; further: on the % scale 0 is the no-effect control and ±100 the full control effect
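Homogeneous bead-based format: GST-tagged E1A captured on glutathione donor beads, His-tagged CtBP on nickel acceptor beads; compounds precede bead addition by 2 h at 37 °C.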
G9a inh: G9a (human) methyltransferase inhibition; Q96KQ7; G9a H3K9 monomethylation, AlphaScreen, 2 h; Potency, µM (top dose mostly 102 µM), for the others: at the highest dose activity, negative = inhibition, usual class: inhibitors; hit rate 8.8% among 350,000; further: potency means the concentration at half of the fitted maximal effect; on the % scale 0 is the no-effect control and ±100 the full control effect; nearly all actives have a fitted effect of over 75% in size
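Using a bead-based AlphaScreen, monomethylated H3K9 product from 2 h room-temperature reactions (G9a 20 nM, peptide 500 nM, SAM 20 uM) was detected with 0.5 ug/mL rabbit anti-H3K9me1 antibody.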
HP1b binding inh: blocks HP1-beta chromodomain binding to methylated histone tails | hit rate 0.56% among 390,000 | AlphaScreen HP1-beta / biotin-H3K9me3 peptide binding | P83916 | AID 540317 | Potency, µM (top dose mostly 114 µM), without a hit: at the highest dose activity change, negative = inhibition, most hits filed as inhibitors; further: potency means the concentration at half of the fitted maximal effect; nearly all actives have a fitted effect of over 70% in size
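HP1-beta protein (50 nM final) preincubated 30 min at room temperature with biotinylated H3(1-18)K9me3 peptide (50 nM) in PBS pH 7.4, 0.01% Tween-20, then compound added for 30 min. AlphaScreen streptavidin donor/nickel chelate acceptor beads (10 ug/mL final), 30 min dark, luminescence read.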
JMJD2A Tudor: inhibitors of human JMJD2A Tudor domain; Potency, µM (top dose mostly 114 µM), inactives show top-dose activity change, negative = inhibition, usual class: inhibitors; AlphaScreen JMJD2A-Tudor / H3K4me3 peptide binding; hit rate 4.4% among 390,000; further: potency means the concentration at half of the fitted maximal effect; on the % scale 0 is the no-effect control and ±100 the full control effect; nearly all actives have a fitted effect of over 50% in size
Target sequence (O75164 whole entry, looked up, the tested form may be a part): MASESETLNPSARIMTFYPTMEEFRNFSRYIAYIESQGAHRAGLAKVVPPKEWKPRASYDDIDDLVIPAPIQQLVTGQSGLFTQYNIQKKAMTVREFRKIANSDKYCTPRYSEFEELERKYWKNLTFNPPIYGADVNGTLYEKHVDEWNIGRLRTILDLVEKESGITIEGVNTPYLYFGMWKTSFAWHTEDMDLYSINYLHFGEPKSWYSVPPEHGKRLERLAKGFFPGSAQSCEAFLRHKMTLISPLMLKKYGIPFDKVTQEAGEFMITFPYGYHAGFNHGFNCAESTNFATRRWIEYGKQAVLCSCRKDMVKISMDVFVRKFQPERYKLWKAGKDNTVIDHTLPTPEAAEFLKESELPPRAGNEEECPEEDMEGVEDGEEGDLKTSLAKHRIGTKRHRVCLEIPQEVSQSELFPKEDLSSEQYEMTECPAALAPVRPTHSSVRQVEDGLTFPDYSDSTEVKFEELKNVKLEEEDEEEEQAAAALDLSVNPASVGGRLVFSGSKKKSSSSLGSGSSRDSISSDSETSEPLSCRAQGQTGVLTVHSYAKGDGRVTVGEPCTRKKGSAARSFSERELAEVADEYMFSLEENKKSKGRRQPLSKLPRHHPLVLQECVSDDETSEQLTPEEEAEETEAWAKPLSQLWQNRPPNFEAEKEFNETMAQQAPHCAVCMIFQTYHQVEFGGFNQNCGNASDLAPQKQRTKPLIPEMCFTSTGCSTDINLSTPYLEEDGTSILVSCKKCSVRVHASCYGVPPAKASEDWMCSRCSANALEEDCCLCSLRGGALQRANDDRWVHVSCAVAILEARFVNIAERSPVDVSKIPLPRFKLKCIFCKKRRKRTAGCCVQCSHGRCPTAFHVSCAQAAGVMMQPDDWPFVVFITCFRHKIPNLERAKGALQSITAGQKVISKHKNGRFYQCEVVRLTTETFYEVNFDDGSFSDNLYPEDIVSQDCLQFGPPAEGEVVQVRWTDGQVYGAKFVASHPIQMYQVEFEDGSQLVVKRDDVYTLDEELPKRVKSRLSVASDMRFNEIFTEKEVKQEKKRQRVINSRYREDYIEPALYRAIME
Six1-Eya2 inh: Six1/Eya2 interaction inhibition; AID 651725; AlphaScreen GST-Six1/His-Eya2 binding, biochemical; active compounds read low; Q15475+O00167; hit rate 0.56% among 360,000; activity change, % (no concentration beside the values); in the data active means activity change below about -65%; inconclusive means mostly about -30% to -63%; further: on the % scale 0 is the no-effect control and ±100 the full control effect
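AlphaScreen with GST-Six1 and His-Eya2 (5X mix: 250 nM and 500 nM), glutathione donor and nickel acceptor beads; buffer 50 mM Tris pH 8.0, 300 mM NaCl, 1 mM TCEP; 1 h at 37 C in the dark.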
The depositor's hits bear a star; ? = inconclusive; · = no result given; [ ] = remark or other dose. Hits are enriched below; roughly 10% of the tested compounds scored in any of these assays. Unless noted, the call rests on the fitted dose curve; in most records, active means well fitted inhibition curve with a large enough effect; inconclusive means small, poorly fitted or top-dose-only effect; inactive means no such curve, though single readings can be large or run the other way.

SMILES	BAZ2B block	CtBP-E1A blk	G9a inh	HP1b binding inh	JMJD2A Tudor	Six1-Eya2 inh
Cc1nnc(N2C(=O)c3cccc4c([N+](=O)[O-])ccc(c34)C2=O)s1	-21.1%	·	50.1µM*	54.4%	-4.7%	-2.4
Cc1cc2c(s1)c1cnn(Cc3cc(OC(F)(F)F)ccc3F)c(=O)c1n2C	·	·	·	·	-11.0%	·
Cc1ccc2c(nc3s/c(=C\c4ccc(-c5ccccc5C(=O)O)o4)c(=O)n32)c1C	56.2µM*	·	17.8µM*	-18.2%	?	-18.9
COc1ccc2c(c1)c1c(c(=O)n(CCc3ccccc3)c(=O)n1Cc1ccc(F)cc1)n2C	-9.0%	·	-29.1%[59 µM]	30.3%	2.1%	·
CC(C)c1ccc(NC(=O)[C@H](NC(=O)[C@@H]2Cc3ccccc3CN2)c2ccccc2)cc1	-28.0%	-1.5	44.7µM*	48.4%	-17.9%	-4.4
C/C(CCC12CC3CC(CC(C3)C1)C2)=N\NC(N)=S	?	2.3	-6.1%	-11.9%	?	-3.6
Clc1ccc(CN2CCN(c3ncccn3)CC2)cc1Cl	79.4µM*	2.8	·	-23.8%	12.6µM*	-0.5
COc1ccc(CNC(=O)Cc2c(C)c3cc4c(C)coc4cc3oc2=O)cc1OC	-10.2%	·	4.8%[59 µM]	16.6%	-29.2%	·
O=C(NNc1ccc(Cl)cc1)c1cccs1	-18.6%	1.2	10µM*	19.3%	-30.3%	2.4
CCCCCC(=O)NC(=S)NNC(=O)CC	33.0%	12.5	?	-8.2%	28.2µM*	-4.1
CC(C)S(=O)(=O)c1csc(C(=O)NN)c1-n1cccc1	?	-0.6	0.2%	5.6%	-17.0%	-12.8
COc1ccc(C)cc1Nc1n[n+](-c2ccccc2)c(-c2c(Cl)cccc2Cl)s1	15.8µM*	?	39.8µM*	?	50.1µM*	?
CCn1cc(CN2CCc3c([nH]c4ccccc34)C2c2cccc(O)c2)c(C)n1 (centres undefined)	?	3.7	?	-6.0%	-17.6%[57.1 µM]	-15.3
Cc1cccc(-c2nc(S(=O)(=O)c3ccc(F)cc3)c(NCCCN3CCOCC3)o2)c1	70.8µM*	-2.7	·	?	?	-11.2
CCOC(=O)C(C)N1C(=O)S/C(=C/c2cc(C)n(-c3ccncc3)c2C)C1=O (centres undefined)	?	·	50.1µM*	-8.2%	?	-7.4
COc1ccc(CN(CC2CCCO2)S(=O)(=O)c2ccc(-n3cnnn3)c(OC)c2)cc1 (centres undefined)	-10.8%	-1.5	-2.5%	30.9%	-4.3%	2.8
CCOC(=O)Cc1c(C)nc2c(-c3ccccc3)c(C)[nH]n2c1=O	29.7%	-2.2	·	17.4%	-24.7%	-7.8
C/C=C/C=C/C(=O)[C@@H]1[C@@H]([C@]2(C)OC(=O)C(C)=C2O)[C@H]2/C(=C(O)/C=C/C=C/C)C(=O)[C@]1(C)C(=O)C2(C)O (some centres undefined)	79.4µM*	6.5	?	-21.1%	44.7µM*	?
COc1ccc(S(=O)(=O)N2CCN(C(=O)CN3C(=O)NC4(CCCC4)C3=O)CC2)cc1	-13.6%	3.1	·	22.9%	0.4%	-2.6
Cc1ccc(CCNC(=O)CNS(=O)(=O)c2ccc3nc(C)sc3c2)cc1	-1.8%	0.6	·	64.5%	-7.4%	3.1
O=C(Nc1ccc(N2CCOCC2)cc1)c1ccc(Cl)nc1	?	-0.4	50.1µM*	-18.4%	?	3.3
CCOc1ccc(NC(=O)Cn2c(=O)n(-c3ccc(C)cc3)c(=O)c3cc(OC)c(OC)cc32)cc1	2.1%	·	4.4%[59 µM]	34.6%	-2.1%	·
O=C(N/N=C/c1cccc([N+](=O)[O-])c1)c1c[nH]c2ccccc12	-12.9%	-9.1	0.8%	23.9%	-18.6%	-15.1
CCC(=O)N(CC)C1=C(O)c2ccccc2C(=O)C1=O	44.7µM*	-6.5	1µM*	?	5.62µM*	-5.9
COc1ccc(CN2CCc3c(c(=O)n4ncc(C(=O)N5CCN(c6ccc(F)cc6)CC5)c4n3C)C2)cc1	79.4µM*	·	3.5%[59 µM]	25.7%[57 µM]	-11.2%	·
SMILES	BAZ2B block	CtBP-E1A blk	G9a inh	HP1b binding inh	JMJD2A Tudor	Six1-Eya2 inh
CCOC(=O)c1c(NC(=O)CSc2nnc(-c3ccccc3)n2CC)sc(C(C)=O)c1C	·	-16.8	-9.6%[59 µM]	7.5%	-25.2%	-13.5
O=C(NC(=S)Nc1ccc(N2CCCCC2)cc1)c1cccs1	14.1µM*	?	14.1µM*	39.8µM*	35.5µM*	-67.1*
Cc1cnc(CNc2ncnc3ccc(-c4cccc(NS(C)(=O)=O)c4)cc23)cn1	·	·	11.3%[0.501 µM]	·	·	·
CSc1nc(NCCN(C)C)c2sc3nc(-c4ccco4)c4c(c3c2n1)CCC4	·	1.5	·	?	89.1µM*	-4.5
Cc1ccc(NC(=S)NNc2ccc([N+](=O)[O-])cc2S(=O)(=O)Nc2ccccc2C(=O)O)cc1C	11.2µM*	-9.3	11.2µM*	?	50.1µM*	-3.4
Cn1cc(/C=N/Nc2ccccc2)c2ccccc21	39.8µM*	3.1	12.6µM*	?	50.1µM*	-1.2
CCOC(=O)c1sc2nc(CSc3ccccc3)nc(N3CCCN(C)CC3)c2c1C	50.1µM*	·	44.7µM*	?	14.1µM*	-27.7
CCn1c(CNC(=O)c2ccc(OC)cc2)nnc1SCC(=O)Nc1cccc(C)c1C	-0.4%	·	2.4%[59 µM]	43.9%	-2.0%	·
COCc1c(C(=O)N2CCN(S(=O)(=O)c3ccccc3Cl)CC2)oc2ccccc12	-1.0%	·	18.1%[12.7 µM]	43.5%	-11.6%	3.6
O=C(O)CCCN1C(=O)/C(=C/C=C/c2ccco2)SC1=S	3.98µM*	-3.5	-169.9%[12.7 µM]	14.1µM*	5.62µM*	?
Cc1ccc(Cl)cc1N1CCN(C(=O)c2cc(S(=O)(=O)N3CCCC3)cn2C)CC1	-15.4%	·	-2.8%[59 µM]	29.1%	-16.8%	·
Cn1nnc(NC(=S)NC(=O)c2ccco2)n1	?	-0.9	7.94µM*	?	?	4.4
N#Cc1c(C(F)(F)F)cc(-c2ccccc2)nc1SCc1nc(N)nc(N2CCOCC2)n1	8.1%	14.0	-29.3%[2.33 µM]	35.0%	-4.1%	1.1
CCCNC(=O)CSc1c2c(nc3ccc(Cl)cc13)CCCC2	·	·	-4.8%[59 µM]	32.2%	-2.7%	·
O=C(Nc1nc(-c2ccc(Cl)cc2)cs1)c1cccnc1	-7.7%	-4.5	39.8µM*	?	-22.1%[11.4 µM]	-1.5
CN(C)c1ccc(NC(=O)C(=O)C2C(=O)Nc3ccccc32)cc1 (centres undefined)	-14.7%	-20.0	56.2µM*	21.2%	-24.6%	4.5
CCCCN(C)C(=O)C1CCN(Cc2ccc(OCc3ccccc3)cc2)CC1	?	6.4	?	-51.2%	3.55µM*	-2.6
CCOc1ccccc1C1C(C#N)=C(N)Oc2cc(C)n(Cc3ccccn3)c(=O)c21 (centres undefined)	1.3%	1.0	50.1µM*	31.4%	-8.1%	-4.5
COc1ccc(NC(=O)c2cc3c(=O)n(Cc4ccco4)ccc3nc2C)c(OC)c1	-31.6%	·	?	27.0%	-23.0%	·

Screening data from PubChem.
